Among all 340,000 compounds or so, about 20 (0.006%) were called active. Calls follow the shape of the dose curve; as a rule, active = well fitted inhibition curve with a large enough effect; inconclusive = small, poorly fitted or top-dose-only effect; inactive = no such curve, though single readings can be large or run the other way. The sample as a whole holds a higher share of actives than the screen did.
Each molecule was assayed against Sphingomyelin phosphodiesterase (Homo sapiens) (UniProt P17405) (assay: Inhibitors of Secretory Acid Sphingomyelinase (S-ASM): qHTS). Conditions: placental ASM, HMU-PC fluorogenic substrate, 60 min; series mostly up to 57.5 µM; activity change, negative = inhibition: at the top concentration.
Source text: Atherosclerosis is the underlying process for cardiovascular disease and thus is a major contributor to disease burden in the population. […] Thus, selective small molecule inhibitors of S-ASM should block LDL modification and reduce aortic LDL retention and may serve as new agents for the treatment of atherosclerosis. In a collaboration between National Heart, Lung, and Blood Institute and the NCGC a high-throughput amenable screen was developed to identify potent and selective small molecule inhibitors of S-ASM. This enzymatic, fluorescent screen uses an ASM enzyme preparation derived from human placenta and was tested against the NIH Molecular Libraries Small Molecule Repository (MLSMR). NIH Chemical Genomics Center [NCGC] NIH Molecular Libraries Probe Centers Network [MLPCN] MLPCN Grant: MH093173-01 Assay Submitter (PI): Alan Remaley, National Heart, Lung, and Blood Institute and Wei Zhen, NIH Chemical Genomics Center
Two microliters of ASM enzyme (1:150 dilution from stock) are dispensed in 1536-well plate. 23 nL of compound and control are pinned into assay plate using the Kalypsys pintool. The plates are then incubated for 10 minutes at ambient room temperature. Then, 2 uL of the flurogenic substrate, HMU-PC0, (9 uM final) are added to the plate. An incubation for 60 minutes takes place at 37 masculineC. After that, 4 uL of stop solution is added to raise the pH to 10 to end the kinetic reaction. Plate is read on ViewLux, with detection set at Ex = 386 (10) nm and Em = 447 (10) nm.

Sequence of Sphingomyelin phosphodiesterase (Homo sapiens) (P17405 47-631 limits assumed): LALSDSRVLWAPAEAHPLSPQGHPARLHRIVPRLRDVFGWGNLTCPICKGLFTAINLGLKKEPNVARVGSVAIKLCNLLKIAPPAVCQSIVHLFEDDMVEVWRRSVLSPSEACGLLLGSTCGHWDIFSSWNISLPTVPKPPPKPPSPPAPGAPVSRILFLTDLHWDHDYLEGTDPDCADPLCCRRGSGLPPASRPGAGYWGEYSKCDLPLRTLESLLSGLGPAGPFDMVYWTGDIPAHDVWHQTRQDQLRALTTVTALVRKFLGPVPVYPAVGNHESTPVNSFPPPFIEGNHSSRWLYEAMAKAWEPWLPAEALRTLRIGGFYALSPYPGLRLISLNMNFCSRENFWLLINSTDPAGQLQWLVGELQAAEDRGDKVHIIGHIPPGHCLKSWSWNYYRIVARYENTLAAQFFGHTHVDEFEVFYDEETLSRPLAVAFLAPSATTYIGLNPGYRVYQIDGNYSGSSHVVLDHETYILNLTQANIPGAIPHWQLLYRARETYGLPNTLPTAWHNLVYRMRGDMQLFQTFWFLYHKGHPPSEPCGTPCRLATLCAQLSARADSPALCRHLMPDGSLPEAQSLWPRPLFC

Activity change, negative = inhibition, inactive:
COc1ccc(Cc2nnc(SCC(=O)N(c3ccccc3)C(C)C)n(N)c2=O)cc1 -1.08%, CCOC(=O)c1cc(-c2ccc(F)cc2)n(CC(=O)NCc2ccccn2)c1C -2.49%, Cc1ccc(S(=O)(=O)Nc2ccccc2CNc2c(C)n(C)n(-c3ccccc3)c2=O)cc1 -0.0525%, COc1ccccc1N1CCC(N2CCN(CC(C)(C)C)C(CCO)C2)CC1 (configuration not stated) 3.32%, Cc1cc(C)c(S(=O)(=O)c2cc(F)ccc2C)c(=O)[nH]1 -1.89%, COc1cc(OC)cc(C(=O)NCCSCc2ccc(Cl)cc2)c1 0.434%, CCn1c(O)c2ccc(C(=O)N=NC(=O)c3cccnc3)cc2c1O -1.65%, COc1ccccc1CCNS(=O)(=O)c1cc2c3c(c1)C(C)C(=O)N3CCC2 (configuration not stated) 4.58%, CN(c1ccc2nc3ccccc3c(=O)n2n1)C1CCCCC1 2.94%, CCC(C)N1C(=O)S/C(=C/c2ccc(Sc3nc4ccccc4[nH]3)o2)C1=O (configuration not stated) 1.34%, CSCCC(NC(N)=O)C(=O)N(C)CC(=O)Nc1ccc(C)cc1 (configuration not stated) 2.8%, CC(C)Cn1c(SCC(=O)Nc2ccc(Cl)cc2F)nc(O)cc1=O -4.26%, Cc1cccc(NC(=O)Cn2cc(C(=O)c3ccco3)c3ccccc32)c1 -9.25%, O=C(NNS(=O)(=O)c1ccc(F)cc1)C1CCCCC1 -0.201%, COCCNC(=O)CSc1nc2sccc2c(=O)n1-c1ccccc1 7.71%, CC(C)[C@H](NC(=O)Nc1ccc(S(N)(=O)=O)cc1)C(=O)O 2.71%, COc1ccc(C(C(=O)NC2CCCCC2)N(C(=O)Cc2c[nH]c3ccccc23)c2ccccc2)cc1OC (configuration not stated) -5.66%, CCOc1ccc(N2C(=O)Nc3ccccc3C2(O)C(=O)NCc2ccco2)cc1 (configuration not stated) 0.0783%, Cn1cc(C2OC(=O)c3ccccc32)c2ccccc21 (configuration not stated) 3.97%, Cc1ccc(S(=O)(=O)c2c[nH]c3ccc(C)cc3c2=O)cc1 4.26%, O=C1CC[C@@H]2CC3(C[C@@H]4CCN1[C@H]24)Nc1cc([N+](=O)[O-])ccc1NC3=NC1CCCCC1 (some centres not stated) -13.9%, Cc1c(NC(=O)CN(C)CC(=O)Nc2ccc(F)c(F)c2F)c(=O)n(-c2ccccc2)n1C 0.31%, C=CCC(Nc1ccccc1)c1cccc(OC)c1OC (configuration not stated) 0.351%, O=C(NCC(=O)N(CC1CCCO1)C(C(=O)NC1CCCCC1)c1ccccc1)c1ccco1 (configuration not stated) -1.66%, COc1ccccc1C(=O)C(O)c1ccccc1OC (configuration not stated) 2.43%, CC(=O)c1cccc(NC(=O)C2CCCN(S(=O)(=O)c3cccc4nonc34)C2)c1 (configuration not stated) 5.69%, O=C(CCN1C(=O)[C@@H]2Cc3ccccc3CN2C1=O)NCc1ccccc1 2.58%, O=C(CCNC(=O)c1ccc([N+](=O)[O-])cc1)Nc1ccccc1N1CCOCC1 5.76%, Cn1c(=O)n(C)c(=O)n(CC(=O)N2CCCCC2)c1=O -0.0512%, O=C(Nc1ccc([N+](=O)[O-])cc1)C1CC12CCC2 (configuration not stated) 0.622%, COC(=O)C1=C(C(=O)OC)C2(OC1c1ccc(Br)cc1)C(=O)c1ccccc1C2=O (configuration not stated) -0.0969%, CC/C(Cc1ccccc1)=N/NC(=O)CCn1nnc2ccccc21 -1.28%, CC(C)(C)C(=O)Nc1c(Br)c(C2CC2)nn1-c1ccccc1 -0.807%, O=C(COC(=O)c1ccc(F)c(S(=O)(=O)N2CCOCC2)c1)NCc1ccc2c(c1)OCO2 1.81%, CN(C(=O)c1ccccc1)c1nccnc1C#N 7.06%, O=C(CSc1nc2[nH]c(=O)[nH]c(=O)c2s1)Nc1cccc(F)c1 -2.4%, COc1ccc(CNC(=O)CN(C(=O)c2csnn2)c2cnc3ccccc3c2)cc1 21.4%, Cc1ccc(-c2nc(C)sc2CC(=O)OCC(=O)Nc2c(F)cccc2F)cc1 4%, CCN(CC)S(=O)(=O)c1ccc(N2CC(C(=O)NCc3cccnc3)CC2=O)cc1 (configuration not stated) 2.74%, Cc1nn(Cc2ccc(C(=O)N3N=C(C(F)F)CC3(O)C(F)F)cc2)c(C)c1[N+](=O)[O-] (configuration not stated) -1.95%, Nc1cccc2c1C(=O)N(Cc1nnc(-c3ccccc3Br)o1)C2=O 340%, CC1CCCCC1NC(=O)CCS(=O)(=O)c1cccc2nonc12 (configuration not stated) -1.19%, COc1ccc(CN2CCC(n3nccc3NC(=O)CCCc3ccccc3)CC2)cc1C -0.972%, O=C(NCC1CCCO1)C1CCN(C2CCN(C(=O)C3CCCCC3)CC2)CC1 (configuration not stated) 1.41%, NS(=O)(=O)c1ccc(NC(=S)NNC(=O)c2cccs2)cc1 1.24%, FC(F)(F)c1ccc2c3n(nc2c1)CCN=C3c1ccc(Cl)cc1 -3.7%, Cc1cc(OCC(=O)N(C)c2c(N)n(Cc3ccccc3)c(=O)[nH]c2=O)c(C(C)C)cc1Cl 4.87%, CC(C)Cn1cnc2c1c(=O)n(CC(=O)NN)c(=O)n2Cc1ccccc1 -3.33%, CC1(C)CC(=O)C=C(c2cccc3c2Oc2ccccc2S3)C1 -13.8%, Cc1ccsc1/C=N/NC(=O)Cc1cc(=O)[nH][nH]1 0.0426%, Cc1cccc(NC(=S)NCCc2ccc(F)cc2)c1C 0.269%, Cn1nc(C(F)(F)F)c2cc(NC(=O)OCC(C)(C)C)sc21 -4.28%, CC(C)(C)NC(=O)NC(=O)COC(=O)CCC1CCCCC1 -1.67%, COc1ccc(SCCN2CCN(CC(C)C)CCC2=O)cc1 -3.87%, CCN(C[C@H]1N[C@@](Cc2ccccc2)(C(=O)OC)[C@H]2C(=O)N(Cc3ccccc3)C(=O)[C@@H]12)C(=O)c1ccc(C)cc1 -2%, CCN(CC(=O)NCc1cccs1)C(=O)/C=C/c1ccc(C)cc1 -0.0187%, CC(=O)Nc1nc2c(s1)C(=O)NCC(C)(C)C2 -2.53%, O=S(=O)(c1ccccc1)N1CCC(c2ccccc2)CC1 0.311%, COc1ccc(CN2CCOC2=O)cc1OC -0.898%, Brc1c(CSc2nncc3ccccc23)nc2ccccn12 1.36%, CC(C(=O)NC1CCCC1)N(c1ccc(Oc2ccccc2)cc1)S(C)(=O)=O (configuration not stated) 4.2%, O=C1COc2c1ccc(O)c2O 3.65%, COc1ccc(C2/C=C\CN(CC(C)C)CC(=O)N2Cc2ccc(F)cc2)cc1 (configuration not stated) -2.65%, O=S1(=O)CCN2C(=N1)SC1=C2CCN(Cc2ccccc2)C1 1.51%, CCC(CC)C(=O)Nc1ccc(S(=O)(=O)Nc2nccs2)cc1 3.8%, O=C(Nc1cccnc1Oc1ncnc2cc(Cl)ccc12)c1ccc(F)cc1 -1.19%, COc1ccc(Nc2ncc(C(=O)N3CCN(c4ccccc4OC)CC3)c3ccccc23)cc1 -5.7%
